Measured values published in PubChem BioAssay AID1159524 (National Center for Advancing Translational Sciences (NCATS), 2015).
About 5,100 (1.2%) of roughly 410,000 compounds were called active. Entries that show only a call come without a potency. Roughly 8% stayed inconclusive and do not appear here. The sample holds actives, similar compounds and a random draw of the others, so the mix is not that of the screen. A number with no mark means an inactive call. Calls come from the whole dose curve; tested in HEK293T cells.

assay: High Throughput Screening for Foot and Mouth Disease Virus Antivirals; details: FMDV antiviral cell-based qHTS; series mostly up to 57.9 µM; note: read-out not given here; nearly all actives have a fitted effect of over 45% in size
Potency is the fitted concentration of half-maximal effect.

Row | SMILES | Potency | activity change, negative = inhibition
1 | O=C(COc1ccc(S(=O)(=O)N2CCCC2)cc1[N+](=O)[O-])N1CCCCC1 | inactive | 
2 | COc1cccc(Cn2c(=O)c(C)nc3cnc(Oc4ccccc4)nc32)c1 | inactive | 
3 | CCCCC/C=C\C/C=C\CCCCCCCCCC(=O)O |  | -17.4% [at 6.7 µM]
4 | CN1CCCCCC1C(=O)NCCN1Cc2ccccc2OC(c2ccsc2)C1 (stereo unspecified) | inactive | 
5 | COc1ccc(C(=O)N2CCC3(CCCN(C(c4ccccc4)c4ccccc4)C3)CC2)cc1 | inactive | 
6 | CCCc1nc2scc(-c3ccc(C)cc3)c2c(=O)n1N | inactive | 
7 | COc1cccc(CN(C)CC(=O)NCc2ccccc2Cl)c1OC | inactive | 
8 | Cc1nnnn1/C(=C\c1ccccc1)C(=O)OCC(=O)N1CC2(C)CC1CC(C)(C)C2 (stereo unspecified) | 31.6 µM (active) | 
9 | COCCn1c(=O)c(CCc2ccccc2)nc2cnc(N3CCNCC3)nc21 | inactive | 
10 | COc1ccc(Cc2nc3ccc(C(=O)NCc4ccccc4C)cc3o2)cc1 | inactive | 
11 | COc1cccc(-c2nc(CS(=O)(=O)CC(=O)N3CCN(c4cc(C)ccc4C)CC3)c(C)o2)c1 | 20 µM (active) | 
12 | Cc1ccn(CCC(=O)N2c3ccccc3CC2C)n1 (stereo unspecified) | inactive | 
13 | O=c1c(-c2cc(F)cc(F)c2)nc2cnc(Oc3ccccc3)nc2n1C[C@H]1CCCO1 | inactive | 
14 | CCN(CCCCOC(=O)c1ccc(OC)c(OC)c1)C(C)Cc1ccc(OC)cc1 (stereo unspecified) | inactive | 
15 | Cc1cccc(C2CC(=O)Oc3c2c(=O)n(C)c2ccccc32)c1 (stereo unspecified) | inactive | 
16 | O=C(c1ccco1)N1CCC2(CC1)CN(c1ncccn1)C2 | inactive | 
17 | CCn1ccnc1C[C@@H]1COc2ccccc2O1 | inactive | 
18 | CC1Oc2ccccc2N(Cc2cccnc2)C1=O (stereo unspecified) | inactive | 
19 | O=C(Nc1ccc(F)cc1)C1CCCN(S(=O)(=O)c2ccc(-n3cnnn3)cc2)C1 (stereo unspecified) | inactive | 
20 | Cc1cccc(C(CC(=O)NCC2(c3ccccc3)CCCC2)c2ccccc2)c1O (stereo unspecified) | inactive | 
21 | Cc1cc(C)n(CC(C)NCc2c(C(=O)N3CCOCC3)nc3c(C)cccn23)n1 (stereo unspecified) | inactive | 
22 | CCNS(=O)(=O)c1ccc(CCC(=O)N2CCN(c3cc(Cl)ccc3C)CC2)cc1 | 15.8 µM (active) | 
23 | O=C(Nc1ccc(CSc2ccccc2)cc1)c1ccc(CN2CCOCC2)cc1 | 5.01 µM (active) | 
24 | O=C(c1ccncc1)N1CCC2(CCCN(C(c3ccccc3)c3ccccc3)C2)CC1 | inactive | 
25 | CC=CCn1c(SCCCc2ccccc2)nc2c1c(=O)[nH]c(=O)n2C | inactive | 
26 | c1ccc2c(NC3C4CC5CC(C4)CC3C5)nc(N3CCOCC3)nc2c1 (stereo unspecified) | 25.1 µM (active) | 

Row | SMILES | Potency | activity change, negative = inhibition
27 | CCOc1ccc2nc(N3CCCN(CCCn4cccn4)CC3)nc(C)c2c1 | inactive | 
28 | CCC(Oc1ccccc1)C(=O)OCC(=O)Nc1c(C)nn(-c2ccccc2)c1C (stereo unspecified) | inactive | 
29 | Nc1nnc(SCC(=O)Nc2ccc3nc(SCC(=O)Nc4ccccc4)sc3c2)s1 | 20 µM (active) | 
30 | Cc1ccc(C(=O)Nc2cccc(-c3nc(CNC(=O)c4ccccc4-n4cccn4)c(C)o3)c2)s1 | inactive | 
31 | Cc1cccc(N2CCC(NCc3c(C(=O)N4CCCCC4)nc4c(C)cccn34)CC2)c1 | inactive | 
32 | COC(=O)c1ccccc1NC(=O)Cn1c(=O)cc(C)c2c(C)nn(-c3cccc(Cl)c3C)c21 | inactive | 
33 | CC(C)NC(=O)N1CCCC2(CCN(C(=O)c3cccn3C)CC2)C1 | inactive | 
34 | Cc1cc(C)cc(CN2CCc3nnc(C(NS(C)(=O)=O)C(C)C)n3CC2)c1 (stereo unspecified) | inactive | 
35 | COc1ccc(CCNS(=O)(=O)c2ccc(Cl)s2)cc1OC | inactive | 
36 | CCc1ccc2oc(-c3ccc(C)c(NC(=O)/C=C/c4ccco4)c3)nc2c1 | inactive | 
37 | CC(C)c1csc(CN2CCC(CO)(Cc3ccccc3)CC2)n1 | inactive | 
38 | O=c1c(-c2ccc(F)cc2)nc2cnc(N3CCOCC3)nc2n1-c1ccccc1 | inactive | 
39 | COc1ccccc1CC(=O)Nc1ccc(S(=O)(=O)N2CCCC2)cc1 | inactive | 
40 | COc1ccc(CCNc2cc(N3CCN(C(=O)c4ccccc4OC)CC3)ccc2[N+](=O)[O-])cc1OC | 8.91 µM (active) | 
41 | CCS(=O)(=O)N1CCCC(C(=O)NCCCN(C)Cc2ccccc2)C1 (stereo unspecified) | inactive | 
42 | COc1cc2c(=O)n(C)c3ccccc3c2cc1OC | inactive | 
43 | Cc1nc2cnc(Oc3cccc(Cl)c3)nc2n(C2CC2)c1=O | inactive | 
44 | Cc1ccccc1OCC(=O)NNC(=O)c1cc(S(=O)(=O)N(C)C)ccc1N1CCCC1 | inactive | 
45 | CCC(C)(C)c1ccc(OCC(=O)N(C)C)c(C(C)(C)CC)c1 | 31.6 µM (active) | 
46 | COc1ccc(S(=O)(=O)NCC(c2ccc(N(C)C)cc2)N2CCCC2)cc1 (stereo unspecified) | inactive | 
47 | CCN(CC)c1ccc(NC(=O)CN2CCN(c3ccccn3)CC2)cc1 | inactive | 
48 | O=C1Oc2ccccc2C(=O)/C1=C/c1ccccc1O | 28.2 µM (active) | 
49 | Cc1ccc2nc(CNC(=O)c3ccccc3)[nH]c2c1 | inactive | 
50 | Cc1ccc2nc(COc3ccc(N(C)S(=O)(=O)c4ccccc4)cc3)cc(=O)n2c1 | 31.6 µM (active) | 
51 | CCc1ccc(OCC(=O)N2CCN(CC(=O)Nc3ccccc3Cl)CC2)cc1 | inactive | 
52 | O=C(O)C1CCCN1S(=O)(=O)c1ccc(Br)cc1 (stereo unspecified) | inactive | 

Row | SMILES | Potency | activity change, negative = inhibition
53 | COC(C[C@@H]1O[C@@H]1C(=O)[C@H](C)OCc1ccccc1)OC | inactive | 
54 | CC(=O)Nc1cccc(OCC(=O)/C=C2\N(C)c3ccccc3C2(C)C)c1 | 25.1 µM (active) | 
55 | COc1ccccc1N1CCN(c2ncnc3onc(-c4cccc(Cl)c4)c23)CC1 | inactive | 
56 | Cc1ccc(-c2cn3cc(C)ccc3n2)cc1 | 8.91 µM (active) | 
57 | CC(C)OC(=O)c1ccc(NCc2cc(O)ccc2O)cc1Cl | 8.91 µM (active) | 
58 | CCOC(=O)C1=C(c2ccccc2)NC(=O)NC1c1cc(OC)c(OC)cc1OC (stereo unspecified) | inactive | 
59 | Cn1c(=O)c2c(SCC(=O)NCC3CCCO3)nc(-c3ccccc3F)nc2n(C)c1=O (stereo unspecified) | inactive | 
60 | Nc1nc(/C(=C/CC(=O)O)C(=O)N[C@@H]2C(=O)N3C(C(=O)O)=CCS[C@H]23)cs1 | inactive | 
61 | COc1ccc(C23NCCN2C(=O)c2ccccc23)cc1 (stereo unspecified) | inactive | 
62 | CCS(=O)(=O)N1CCc2cc(C(=O)N3CCN(c4ccccc4OC)CC3)ccc21 | inactive | 
63 | CCC1(C2CCN(Cc3cccnc3)CC2)NC(=O)N(CC2COc3ccccc3O2)C1=O (stereo unspecified) | inactive | 
64 | O=C1NC(CC(=O)N2CCC(n3c(C4CCC4)nc4cccnc43)CC2)c2ccccc21 (stereo unspecified) | inactive | 
65 | COCCCNC(=O)c1ccc(-c2c(C)noc2C)c2ccoc12 | inactive | 
66 | CN1CCN(c2ncc3nc(-c4ccc(Cl)cc4)c(=O)n(-c4ccccc4)c3n2)CC1 | inactive | 
67 | Cc1cccc(Cc2c(C)nc3nc(SCc4ccccc4Cl)nn3c2C)c1 | inactive | 
68 | COc1cc(C(=O)NNC(=O)c2ccc(S(=O)(=O)N3CCCCC3)cc2)cc(OC)c1OC | inactive | 
69 | COc1ccc(CNC(=O)c2c[nH]c3c(OC)cc(OC)cc3c2=O)cc1 | inactive | 
70 | COc1ccc(C2Nc3ccccc3C(=O)N2c2ccc(Cl)cc2)cc1Cn1cc([N+](=O)[O-])cn1 (stereo unspecified) | 100 µM (active) | 
71 | COc1ccc(NC(C)=O)cc1NC(=O)CN1CCN(c2ccc(F)cc2)CC1 | inactive | 
72 | CCOc1ccccc1C(=O)NCC(c1ccc(N(C)C)cc1)N1CCCC1 (stereo unspecified) | inactive | 
73 | CCOC(=O)C1C(=O)C=C(c2ccc(OC)cc2)CC1c1ccco1 (stereo unspecified) | inactive | 
74 | Cc1cccn2c(CNCC(C)Oc3cccnc3)c(C(=O)N3CCOCC3)nc12 (stereo unspecified) | 4.47 µM (active) | 
75 | Cc1cccc(CNC(=O)c2cnn(-c3nccc(-c4ccccc4F)n3)c2C2CC2)n1 | inactive | 
76 | O=C(O)CC(SCC(=O)Nc1ccc(Br)cc1)C(=O)O (stereo unspecified) | inactive | 
77 | COc1ccc(C(=O)NCc2ccc(Cl)cc2)cc1S(=O)(=O)N1CCCC1 | inactive | 
78 | COc1cccc(Cn2c(=O)c(-c3cc(F)cc(F)c3)nc3cnc(OC)nc32)c1 | inactive | 

Row | SMILES | Potency | activity change, negative = inhibition
79 | COc1ccc(CCC(=O)c2c(O)cc(OC3OC(CO)C(O)C(O)C3O[C@@H]3OC(C)C(O)C(O)C3O)cc2O)cc1O (stereo partly specified) | inactive | 
80 | COCC(C)NS(=O)(=O)c1ccc(N2CCCCS2(=O)=O)cc1 (stereo unspecified) | inactive | 
81 | O=C(O)C1CCN(c2ncnc3ccc(-c4ccccc4C(F)(F)F)cc23)CC1 | inactive | 
82 | CC(C)C(NS(=O)(=O)c1ccc(-c2ccc(Br)cc2)cc1)C(=O)O (stereo unspecified) | inactive | 
83 | CC(C)CNc1ncnc2c1cnn2Cc1ccc(Cl)cc1 | inactive | 
84 | c1ccc2c(Nc3ccncc3)nc(-c3ccc4c(c3)OCO4)nc2c1 | inactive | 
85 | Cc1cccc(-n2ncc(C(=O)N3CCC(C)CC3)c2C2CCN(C(=O)OC(C)(C)C)CC2)c1 | inactive | 
86 | O=C(CSc1nc2ccc(Nc3nc(N4CCOCC4)nc(N4CCOCC4)n3)cc2s1)NCc1ccco1 | inactive | 
87 | COc1ccc(OCCCn2c(C)nc3cc(C)c(C)cc32)cc1 | inactive | 
88 | Cn1cnc([N+](=O)[O-])c1Nc1ccccc1O | inactive | 
89 | COC(C/C=C/C(=O)[C@@H](C)OCc1ccccc1)OC | 39.8 µM (active) | 
90 | O=C(c1ccc2c(c1)N(Cc1ccccc1)C(=O)c1ccccc1S2(=O)=O)N1CCCC1 | inactive | 
91 | COc1ccc(CCNC(=O)c2ccc(CS(=O)(=O)c3ccc(Br)cc3)o2)cc1OC | 31.6 µM (active) | 
92 | Cc1ccc(NC(=O)c2nc(S(=O)(=O)Cc3cccc(C)c3)ncc2Cl)cc1 | 25.1 µM (active) | 
93 | Cc1ccc2nc(NC(=O)C3CCN(S(=O)(=O)c4ccc5c(c4)oc(=O)n5C)CC3)sc2c1 | 12.6 µM (active) | 
94 | CN(C)C1CN(Cc2cn(Cc3ccccc3)nn2)S(=O)(=O)C1 (stereo unspecified) | inactive | 
95 | O=c1n(Cc2cccc(C(F)(F)F)c2)c2ccccc2c2nc(-c3ccccc3)nn12 | inactive | 
96 | COc1ccc(CNC(=O)c2cc3cccc(OC)c3oc2=O)cc1 | inactive | 
97 | COc1ccc(OCc2ccc(-c3nc(C#N)c(N4CCN(c5ccccc5)CC4)o3)o2)cc1 | inactive | 
98 | Cc1ccc2c(c1)c1c(c(=O)n(-c3ccccc3)c(=O)n1CC(=O)c1ccc(Cl)cc1)n2C | inactive | 
99 | CN1CCN(C(=O)O[C@@H]2c3nccnc3C(=O)N2c2ccc(Cl)cn2)CC1 | inactive | 
100 | CC1(C)C=CC(=O)[C@]2(C)C1CC(=O)[C@]1(C)C2CC[C@@]2(C)C(c3ccoc3)OC(=O)C3OC321 (stereo partly specified) | inactive | 
101 | COCCCN1C(=O)c2ccc(C(=O)Nc3ccc(OC)cc3OC)cc2C1=O | inactive | 
